Compound activity: PubChem, several laboratories
MEKK2 mut-MEK5: signal of MEK5 binding to mutant human MEKK2 PB1 domain | bead flow cytometry, Alexa488-MEK5 binding to MEKK2 mutant | 0.35% of 290,000 active | percent response, % at 10 µM | AID 1530; in the data active means percent response above about 24%, passing the limit was not always enough
ATG4B inhibitor: blocks human ATG4B protease cleavage of LC3 substrate; Q9Y4P1; ATG4B cleavage of LC3-PLA2, NBD-HPC fluorescence, 1 h; inhibition, % at 8.33 µM; 0.51% of 340,000 active; AID 504462; in the data active means inhibition above about 40%
PREPL inh: human PREPL enzyme inhibition; Q4J6C6; recombinant PREPL, fluorescence polarization activity-based probe; inhibition, % at 5.96 µM; 0.68% of 320,000 active; AID 2751
Target sequence (Q4J6C6 whole entry, looked up): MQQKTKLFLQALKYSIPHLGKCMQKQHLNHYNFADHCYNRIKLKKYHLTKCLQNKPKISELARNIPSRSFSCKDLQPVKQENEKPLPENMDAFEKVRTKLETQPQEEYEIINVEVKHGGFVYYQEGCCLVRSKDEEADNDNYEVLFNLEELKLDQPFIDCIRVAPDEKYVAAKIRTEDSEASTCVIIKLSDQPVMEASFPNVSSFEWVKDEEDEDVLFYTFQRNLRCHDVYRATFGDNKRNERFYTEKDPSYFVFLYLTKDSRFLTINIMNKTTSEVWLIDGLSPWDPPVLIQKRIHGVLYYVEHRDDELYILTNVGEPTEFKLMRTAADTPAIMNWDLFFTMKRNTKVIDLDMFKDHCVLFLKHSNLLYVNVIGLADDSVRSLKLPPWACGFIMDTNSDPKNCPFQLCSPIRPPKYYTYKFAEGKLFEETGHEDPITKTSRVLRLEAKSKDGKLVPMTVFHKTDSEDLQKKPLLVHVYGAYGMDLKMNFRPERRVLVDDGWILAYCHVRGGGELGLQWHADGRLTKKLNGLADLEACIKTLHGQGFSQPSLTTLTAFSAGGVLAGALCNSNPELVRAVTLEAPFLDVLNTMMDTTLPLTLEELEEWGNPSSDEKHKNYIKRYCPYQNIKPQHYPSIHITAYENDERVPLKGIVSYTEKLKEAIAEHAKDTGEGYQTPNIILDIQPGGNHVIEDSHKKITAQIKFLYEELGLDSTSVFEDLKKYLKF
UBC13 inh: human UBC13 polyubiquitination inhibition; inhibition, % at 20 µM; UBC13 polyubiquitin chain formation, TR-FRET; 0.47% of 330,000 active; AID 485273; P61088; in the data active means inhibition above about 45%, passing the limit was not always enough
MEKK3 PB1 HTS: MEKK3-MEK5 PB1 interaction, increase or decrease. bead-based flow cytometry, Alexa488-MEK5 binding to MEKK3; actives lie on both sides; 0 = blocked by unlabeled MEK5, 100 = vehicle. binding response (% of control), % at 10 µM. Q99759. AID 1529. 1.4% of 290,000 active;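 active means binding response more than 3 SD above or below the average of its plate-row segment, actives on both sides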;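 further: Alexa488 bead fluorescence after subtracting the streptavidin-only scavenger bead signal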
MEKK2 WT-MEK5: raises or lowers MEK5 binding to wildtype human MEKK2 PB1 domain; Q9Y2U5; bead flow cytometry, Alexa488-MEK5 binding to MEKK2 WT; actives lie on both sides; binding response (% of control), % at 10 µM; 1.1% of 290,000 active; AID 1531; in the data active means binding response below about 67% or above about 130%
MEKK2wt confirm: raises or lowers MEK5 binding to wildtype human MEKK2, retest; 2.4% of 5,900 active; shares compounds with MEKK3 PB1 HTS; binding response (% of control), % at 10 µM; bead flow cytometry, Alexa488-MEK5 binding to MEKK2 WT; actives lie on both sides; in the data active means binding response below about 16% or above about 210%; inactive means in between
MEKK2mut confirm: signal of MEK5 binding to mutant human MEKK2, retest; 2% of 5,900 active; AID 1893; shares compounds with MEKK3 PB1 HTS; percent response, % at 10 µM; bead flow cytometry, Alexa488-MEK5 binding to MEKK2 mutant; in the data active means percent response mostly above about 71%, no sharp cut-off; inactive means mostly below about 38%;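 further: higher means compound restores mutant binding toward wildtype level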
MEKK3 confirm: MEKK3-MEK5 PB1 inhibition, single concentration confirmation; shares compounds with MEKK3 PB1 HTS; bead flow cytometry, Alexa488-MEK5 binding to MEKK3; hits give low values; binding response (% of control), % at 10 µM; 1.8% of 5,900 active; AID 1894;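 active means binding response below 72% of control, or above a set upper limit, though filed actives all read lower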
PREPL confirm: human PREPL inhibition, confirmation. shares compounds with PREPL inh. recombinant PREPL, fluorescence polarization activity probe. inhibition, % at 5.96 µM. 67% of 2,000 active. AID 2803
ATG4B conf: confirmation of human ATG4B inhibitors | inhibition, % at 8.33 µM | 92% of 320 active | ATG4B protease fluorescent substrate cleavage assay | shares compounds with ATG4B inhibitor; in the data active means inhibition above about 39%
PLA2 counter: inhibits human PLA2, flagging false ATG4B inhibitors; shares compounds with ATG4B inhibitor; purified PLA2, NBD-C6-HPC fluorescence, 45 min; inhibition, % at 8.33 µM; 66% of 1,600 active; AID 588402; in the data active means inhibition above about 50%
Of the large screens only hits and unclear results are named; the others gave an inactive call (follow-up assays come after a bar, where shown); [ ] = remark or other dose. A selection: hits, their analogues and other compounds. The true share with any hit is near 3.1%. Unless noted, no stated cut-off is given here; in the data, active means inhibition above about 43%; inactive means the rest.

O=[N+]([O-])c1ccc2c(c1)C(N1CCOCC1)/C(=C/COc1ccc(F)cc1)O2 (stereo not given)	PREPL inh 47.6 | PREPL confirm inactive
CCOC(=O)C1C(=O)OC(C)(C)C1C(CC)C(=O)c1c(C)cc(C)cc1C (stereo not given)	none
O=Cc1cc(Cl)ccc1OCCN1CCC(Cc2ccccc2)CC1	ATG4B inhibitor 84, MEKK2 WT-MEK5 140 | MEKK2wt confirm inactive | MEKK2mut confirm inactive | MEKK3 confirm inactive | PLA2 counter 87
Nc1nc(Nc2ccccc2)nc(NCc2ccco2)c1[N+](=O)[O-]	none
CCN(CC)CCOc1ccc(C=NNc2nc3c([nH]2)c(=O)n(C)c(=O)n3C)cc1	none (no result: MEKK2 mut-MEK5, PREPL inh, UBC13 inh, MEKK3 PB1 HTS, MEKK2 WT-MEK5)
O=C(Nc1ccc2nc(-c3cccs3)c(-c3cccs3)nc2c1)NC1CC1	ATG4B inhibitor 72, MEKK3 PB1 HTS 68[inhibitor], MEKK2 WT-MEK5 20[inhibitor] | MEKK2wt confirm inactive | MEKK2mut confirm inactive | MEKK3 confirm inactive | PLA2 counter 81
Fc1ccccc1-c1nc(NCc2ccccc2)c2ccccc2n1	none
Cc1ccc(NS(=O)(=O)c2cc([N+](=O)[O-])ccc2NNC(=S)Nc2cccc(Cl)c2)c(C)c1	ATG4B inhibitor 88, MEKK3 PB1 HTS 136 (no result: UBC13 inh) | MEKK2wt confirm inactive | MEKK2mut confirm inactive | MEKK3 confirm inactive | PLA2 counter 101
O=C(NNC(=O)c1cccc(C(F)(F)F)c1)c1ccncc1	none
CCOC(=O)C1(Cc2cccc(F)c2)CCN(Cc2nc(CC)[nH]c2C)CC1	MEKK3 PB1 HTS 71[inhibitor] (no result: MEKK2 WT-MEK5) | MEKK2wt confirm inactive | MEKK2mut confirm inactive | MEKK3 confirm inactive
O=C(CN1C(=O)NC2(CCCC2)C1=O)OCc1ccc(Cl)cc1Cl	none (no result: MEKK2 mut-MEK5, MEKK3 PB1 HTS, MEKK2 WT-MEK5)
Cn1nc(-c2ccccn2)nc2c(=O)n(C)c(=O)nc1-2	ATG4B inhibitor 79, PREPL inh 59 | PREPL confirm 52 | ATG4B conf inactive | PLA2 counter inactive
COCCN(C(=O)c1ccc(OCC(C)C)cc1)c1c(N)n(Cc2ccccc2)c(=O)[nH]c1=O	none (no result: MEKK2 mut-MEK5, MEKK3 PB1 HTS, MEKK2 WT-MEK5)
COc1ccc(N2C(=O)CSC(c3ccccc3)C2=O)cc1 (stereo not given)	none
COCCN=c1scc(-c2cc(OC)c(OC)c(OC)c2)n1/N=C/c1c(C)[nH]c2ccccc12	MEKK2 mut-MEK5 77, ATG4B inhibitor 43 (no result: MEKK2 WT-MEK5) | MEKK2wt confirm inactive | MEKK2mut confirm inactive | MEKK3 confirm inactive | PLA2 counter 71
C=C1c2cccc(O)c2C(O)=C2C(=O)[C@]3(O)C(O)=C(C(N)=O)C(=O)[C@@H](N(C)C)[C@@H]3[C@@H](O)[C@H]12	PREPL inh 80 | PREPL confirm inactive
Nc1c(S(=O)(=O)O)cc(NC(=O)c2ccccc2)c2c1C(=O)c1ccccc1C2=O	ATG4B inhibitor 76, PREPL inh 65 | PREPL confirm 55 | PLA2 counter 68
Cc1cc(N)ccc1N1CCCC1	PREPL inh 57, MEKK3 PB1 HTS 71[inhibitor] | MEKK2wt confirm inactive | MEKK2mut confirm inactive | MEKK3 confirm inactive | PREPL confirm 45
Brc1ccc2[nH]c3c(N4CCc5ccccc5C4)ncnc3c2c1	ATG4B inhibitor 48, MEKK2 WT-MEK5 150 | MEKK2wt confirm inactive | MEKK2mut confirm inactive | MEKK3 confirm inactive | PLA2 counter 63
C[C@H]1c2cccc(O)c2C(O)=C2C(=O)C3(O)C(O)=C(C(N)=O)C(=O)[C@@H](N(C)C)[C@@H]3[C@@H](O)[C@@H]21 (stereo not given in full)	none (no result: MEKK2 mut-MEK5, MEKK3 PB1 HTS, MEKK2 WT-MEK5)
CCN1/C(=C/C(C)=C/c2sc3ccccc3[n+]2CC)Sc2ccccc21	ATG4B inhibitor 52, MEKK3 PB1 HTS 25[inhibitor], MEKK2 WT-MEK5 1.0[inhibitor] | MEKK2wt confirm 2.0[inhibitor] | MEKK2mut confirm inactive | MEKK3 confirm 44 | ATG4B conf 49 | PLA2 counter inactive
C=CC#CC[N+]1(CC#Cc2ccccc2)CCOCC1	ATG4B inhibitor 70, MEKK3 PB1 HTS 51[inhibitor] (no result: PREPL inh, UBC13 inh) | MEKK2wt confirm inactive | MEKK2mut confirm inactive | MEKK3 confirm 35 | ATG4B conf 46 | PLA2 counter inactive
CCCn1nc(C(=O)NNC(=O)Cc2ccc(S(=O)(=O)N3CCOCC3)s2)c2ccccc2c1=O	none (no result: MEKK2 mut-MEK5, MEKK3 PB1 HTS, MEKK2 WT-MEK5)
CC(C)(C)n1ncc2c(=O)n(Cc3c(F)cccc3Cl)cnc21	none
CCCCn1cnc2c(c(-c3ccccc3)c(-c3ccccc3)n2Cc2ccco2)c1=N	none
Nc1[nH]n2c(=O)c3c(nc2c1N=Nc1ccc(Cl)cc1)CCCC3	PREPL inh 50.7 | PREPL confirm 67.9
CC1CC(C)CN(C(=O)c2ccc3c(c2NCCO)C(=O)c2ccccc2C3=O)C1 (stereo not given)	ATG4B inhibitor 59, PREPL inh 56 | PREPL confirm 58 | PLA2 counter 67
CC(=O)Nc1ccc(S(=O)(=O)NCCNS(=O)(=O)c2ccc(NC(C)=O)cc2)cc1	none
COc1ccccc1C(CNC(=O)c1cccc(NS(=O)(=O)c2ccc(C)c(F)c2)c1)N1CCCC1 (stereo not given)	none (no result: MEKK2 mut-MEK5, MEKK3 PB1 HTS, MEKK2 WT-MEK5)
O=C(COc1ccccc1-c1ccccc1)NCc1cccc(Cl)c1	ATG4B inhibitor 56, MEKK2 WT-MEK5 147 | MEKK2wt confirm inactive | MEKK2mut confirm inactive | MEKK3 confirm inactive | ATG4B conf 57 | PLA2 counter inactive
C1=C(CCNc2ncnc3c2[nH]c2ccccc23)CCCC1	ATG4B inhibitor 49, MEKK2 WT-MEK5 143 (no result: UBC13 inh) | MEKK2wt confirm inactive | MEKK2mut confirm inactive | MEKK3 confirm inactive | PLA2 counter 64
Cc1noc(C)c1C(=O)OCC(=O)NCc1ccc(Cl)cc1	none (no result: MEKK2 mut-MEK5, MEKK3 PB1 HTS, MEKK2 WT-MEK5)
CC(C)COC(=O)c1ccc(N2C(=O)c3ccccc3C2=O)cc1	ATG4B inhibitor 45, MEKK3 PB1 HTS 5.0[inhibitor], MEKK2 WT-MEK5 7.0[inhibitor] | MEKK2wt confirm inactive | MEKK2mut confirm inactive | MEKK3 confirm inactive | ATG4B conf 67 | PLA2 counter inactive
CCOC(=O)c1ccccc1NC(=O)c1c(O)c2ccccc2n(CC)c1=O	none
Cc1c(Cl)c([N+](=O)[O-])nn1CCCC(=O)Nc1cccc(Cl)c1Cl	ATG4B inhibitor 60, PREPL inh 47 | PREPL confirm inactive | PLA2 counter 67
NC(=O)c1ccc(-n2nnnc2Oc2ccccc2)cc1	ATG4B inhibitor 54, MEKK3 PB1 HTS 81[inhibitor] | MEKK2wt confirm inactive | MEKK2mut confirm inactive | MEKK3 confirm inactive | PLA2 counter inactive
